Measurements published in PubChem BioAssay (Tox21).
Where “and” joins values, the source holds several entries; their conditions need not be identical. Equal values may be shown once. Records with an inconclusive call do not appear. A structure can be active in one record and inactive in another. Calls of active or inactive are those of the source. The call rests on the fitted dose curve; in most records, active means well fitted curve in the direction sought with a large enough effect in the repeat runs; inconclusive means weak or mixed curves; inactive means no such curve, though single readings can be large; an effect the other way counts as inactive or inconclusive.

What was measured:
[1] = A CellTox Green Cytotoxicity Assay to monitor cytotoxicity in HEK293 cells - 40 hour (AID 1224871); further: nearly all actives have a fitted effect of over 45% in size; further: potency means the concentration at half of the fitted maximal effect
Method in brief: (§1)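 Tox21 screen in HEK293: membrane-impermeant cyanine dye fluoresces on binding dead-cell DNA; compound pinned 5 h post-seeding, plates held at 37 C, signal read repeatedly through 40 h.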

[2] = qHTS RealTime-Glo MT Cell Viability Assay in HEK293 cells - 16 hour (AID 1224872); further: nearly all actives have a fitted effect of over 50% in size; further: potency means the concentration at half of the fitted maximal effect; on activity change, negative = cytotoxicity: top concentration of the series differs between compounds
Method in brief: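 Tox21 10K qHTS, HEK293, 600 cells/well, RealTime-Glo reagent co-dispensed with cells; 5 h preincubation, compound by pintool, 37 C, luminescence at 0–40 h.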

[3] = qHTS RealTime-Glo MT Cell Viability Assay in HepG2 cells - 8 hour (AID 1224873); further: nearly all actives have a fitted effect of over 55% in size
Method in brief: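 HepG2 cells (600/well) mixed with RealTime-Glo MT reagent, settled 5 h at 37 C/5% CO2 before compound addition. Nonlytic NanoLuc luminescence from viable-cell prosubstrate reduction read repeatedly during 40 h treatment at 37 C.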

[4] = qHTS RealTime-Glo MT Cell Viability Assay in HEK293 cells - 40 hour (AID 1224874); conditions: RealTime-Glo luminescence; max response: stronger effect = lower value; further: nearly all actives have a fitted effect of over 50% in size; further: potency means the concentration at half of the fitted maximal effect
Method in brief: (§2)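 HEK293 + NanoLuc + prosubstrate, 600 cells/well; 5 h, 37 C/5% CO2; compound 23 nL in DMSO by pintool; 37 C; luminescence read at 0, 8, 16, 24, 32 and 40 h time points.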

[5] = A CellTox Green Cytotoxicity Assay to monitor cytotoxicity in HEK293 cells - 24 hour (AID 1224875); further: series mostly up to about 77 µM; nearly all actives have a fitted effect of over 45% in size
Method in brief: as §1

[6] = A CellTox Green Cytotoxicity Assay to monitor cytotoxicity in HepG2 cells - 16 hour (AID 1224876); further: nearly all actives have a fitted effect of over 45% in size; further: potency means the concentration at half of the fitted maximal effect
Method in brief: (§3)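 Measurements at 0, 8, 16, 24, 32 and 40 h of treatment captured CellTox Green fluorescence in HepG2 cells that had been co-plated with reagent and preincubated 5 h at 37 C/5% CO2.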

[7] = qHTS RealTime-Glo MT Cell Viability Assay in HepG2 cells - 32 hour (AID 1224877); further: nearly all actives have a fitted effect of over 55% in size; further: potency means the concentration at half of the fitted maximal effect
Method in brief: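 Cells + NanoLuc/prosubstrate dispensed (600 cells/well) → 5 h at 37 C/5% CO2 → compounds in DMSO transferred → 40 h incubation at 37 C, luminescence read at 0, 8, 16, 24, 32, 40 h.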

[8] = A CellTox Green Cytotoxicity Assay to monitor cytotoxicity in HepG2 cells - 24 hour (AID 1224878); further: nearly all actives have a fitted effect of over 45% in size; further: potency means the concentration at half of the fitted maximal effect
Method in brief: as §3

[9] = A CellTox Green Cytotoxicity Assay to monitor cytotoxicity in HepG2 cells - 40 hour (AID 1224879); further: nearly all actives have a fitted effect of over 40% in size; further: potency means the concentration at half of the fitted maximal effect
Method in brief: as §3

[10] = qHTS RealTime-Glo MT Cell Viability Assay in HEK293 cells - 0 hour (AID 1224880)
Method in brief: as §2
On the % scale 0 is the no-effect control and ±100 the full control effect.

CCn1cc(C(=O)O)c(=O)c2cc(F)c(N3CCNC(C)C3)c(F)c21 (configuration not stated)
inactive: Potency [1] | Potency [2] | Potency [3] | max response [4] 14.9% | Potency [5] | Potency [6] | Potency [7] | Potency [8] | Potency [9] | Potency [10]

Cc1cccc([N+](=O)[O-])c1C(=O)O
inactive: Potency [1] | Potency [2] | Potency [3] | max response [4] -0.164% | Potency [5] | Potency [6] | Potency [7] | Potency [8] | Potency [9] | Potency [10]

OCC(CO)N[C@H]1C[C@](O)(CO)[C@@H](O)[C@H](O)[C@H]1O
inactive: Potency [1] | Potency [2] | Potency [3] | max response [4] 11.4% | Potency [5] | Potency [6] | Potency [7] | Potency [8] | Potency [9]

O=C1NCC2(CCN(CCc3ccccc3)CC2)O1
inactive: Potency [1] | Potency [2] | Potency [3] | max response [4] 2.88% | Potency [5] | Potency [6] | Potency [7] | Potency [8] | Potency [9]

Cc1scc2c1N(C(=O)CN1CCN(C)CC1)c1ccccc1NC2=O
inactive: Potency [1] | Potency [2] | Potency [3] | max response [4] 1.2% | Potency [5] | Potency [6] | Potency [7] | Potency [8] | Potency [9] | Potency [10]

Oc1ccc(Cl)cc1Cc1cc(Cl)ccc1O
inactive: Potency [1] | Potency [3] | Potency [5] | Potency [6] | Potency [8] | Potency [9]
active: Potency [2] 22.3 µM | Potency [4] 17.7 µM and 43.6 µM and 16.9 µM | Potency [7] 49.9 µM

O=C(O)CCc1ccccc1
inactive: Potency [1] | Potency [2] | Potency [3] | max response [4] 3.43% | Potency [5] | Potency [6] | Potency [7] | Potency [8] | Potency [9]

CC(=O)Nc1ccc(C(=O)CCl)cc1
inactive and 21.9 µM (active): Potency [7] | Potency [8]
inactive and 13.8 µM (active): Potency [2]
inactive and 15.5 µM (active): Potency [1]
active: Potency [4] 21.9 µM
inactive and 19.5 µM (active): Potency [9]
inactive: Potency [3] | max response [4] 19.7% | Potency [6] | Potency [10]

NNCCc1ccccc1
inactive: Potency [1] | Potency [2] | Potency [3] | max response [4] -29.6% and 3.04% | Potency [5] | Potency [6] | Potency [7] | Potency [8] | Potency [9] | Potency [10]

CC(=O)CC(=O)Nc1ccc2[nH]c(=O)[nH]c2c1
inactive: Potency [1] | Potency [2] | Potency [3] | max response [4] -1.76% | Potency [5] | Potency [6] | Potency [7] | Potency [8] | Potency [9] | Potency [10]

CCCCCCCCCCCC[N+](C)(C)C
active: Potency [1] 54.8 µM and 17.4 µM and 54.9 µM | Potency [4] 4.35 µM and 9.77 µM | Potency [6] 43.6 µM | Potency [7] 48.9 µM and 49 µM | Potency [8] 54.8 µM and 54.9 µM and 49 µM | Potency [9] 43.5 µM and 43.6 µM and 38.9 µM
inactive: Potency [2] | Potency [3] | Potency [5]

Nc1cc(S(=O)(=O)O)cc2cc(S(=O)(=O)O)cc(O)c12
inactive: Potency [1] | Potency [2] | Potency [3] | max response [4] -12.9% | Potency [5] | Potency [6] | Potency [7] | Potency [8] | Potency [9]

O=c1n(CC2CO2)c(=O)n(CC2CO2)c(=O)n1CC1CO1 (configuration not stated)
active: Potency [4] 1.37 µM
inactive: Potency [1] | Potency [2] | Potency [3] | Potency [5] | Potency [6] | Potency [7] | Potency [8] | Potency [9]

O=C(O)c1cn(-c2ccc(F)cc2)c2cc(N3CCNCC3)c(F)cc2c1=O
inactive: Potency [1] | Potency [2] | Potency [3] | max response [4] 4.85% and 19.5% | Potency [5] | Potency [6] | Potency [7] | Potency [8] | Potency [9]

CC(=O)OCC1=C(C(=O)O)N2C(=O)[C@@H](NC(=O)Cc3cccs3)[C@H]2SC1
inactive: Potency [1] | Potency [2] | Potency [3] | max response [4] 6.98% | Potency [5] | Potency [6] | Potency [7] | Potency [8] | Potency [9] | Potency [10]

NC(Cc1ccc(Cl)cc1)C(=O)O (configuration not stated)
inactive: cytotoxicity increase [1] -8.99% [at 0.29 µM] | activity change, negative = cytotoxicity [2] 9.16% [at 0.29 µM] | viability change, negative = cytotoxic [3] -7.98% [at 0.29 µM] | max response [4] 10.5% | activity change [5] -5.17% [at 0.29 µM, stronger effect = higher value] | cytotoxicity increase [6] -4.84% [at 0.29 µM] | activity change, negative = cytotoxic [7] 0.542% [at 0.29 µM] | cytotoxicity [8] -5.86% [at 0.29 µM] | cytotoxicity increase [9] -9.84% [at 0.29 µM] | activity change, negative = cytotoxicity [10] 12.3% [at 0.29 µM]
